PubChem BioAssay (EPA / NIEHS)
Results filed as inconclusive are left out. Activity calls are given as the source filed them. Rule for the calls, unless noted: active = hit-call score of the fitted dose curve at least 0.9, where 1 is the maximum; inactive = score below 0.9.

What was measured:
[1] = read-out: Interleukin-8 (IL8), CXCL8 (gene 3576); assay: BSK_3C_IL8: BioMAP Diversity Plus: 3C Assay for Interleukin-8 (IL8) Biomarker Activity (AID 2283020); details: primary human endothelial cells (HUVEC); actives raise or lower the signal
Outline: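 Using DMSO-treated wells as the baseline, bidirectional curve fitting was applied to ELISA-measured IL-8 from human umbilical vein endothelial cultures sampled 24 h after compound addition.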

[2] = read-out: Monokine induced gamma interferon (MIG), CXCL9 (gene 4283); assay: BSK_3C_MIG: BioMAP Diversity Plus: 3C Assay for Monokine induced gamma interferon (MIG) Biomarker Activity (AID 2283021); details: primary human endothelial cells (HUVEC); actives raise or lower the signal
Outline: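 ELISA-measured MIG in dosed HUVEC 3C cultures at 24 h, analysed by bidirectional fitting with DMSO defining baseline activity.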

[3] = BSK_3C_SRB: Viability Assessment in the BioMAP Diversity Plus: 3C Assay (AID 2283023); details: primary human endothelial cells (HUVEC);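 note: cells read 24 h after compound dosing; fitted both ways against DMSO so a hit may be signal rise or drop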
Outline: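 HUVEC, 24 h post-dose; 10% TCA fix, 0.1% SRB stain, A560 nm. Bidirectional curve fit vs DMSO negative control.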

[4] = read-out: Matrix Metallopeptidase 1 (MMP1), MMP1 (gene 4312); assay: BSK_BE3C_MMP1: BioMAP Diversity Plus: BE3C Assay for Matrix Metallopeptidase 1 (MMP1) Biomarker Activity (AID 2283024); details: primary human bronchial epithelial cells; actives raise or lower the signal
Outline: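 In this multiplexed primary-cell system, human bronchial epithelium received chemicals for 24 h before an ELISA for MMP1. Values reflect bidirectional fits normalised to the DMSO baseline.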

[5] = BSK_3C_Vis: BioMAP Diversity Plus: 3C Assay for Morphology Visualization (AID 2283025); details: primary human endothelial cells (HUVEC);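 note: fitted both ways so gain or loss versus DMSO counts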
Outline: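 Light-microscopy morphology readout, 24 h exposure, human primary umbilical vein endothelium; analysed relative to DMSO with bidirectional fitting.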

[6] = read-out: Pselectin, SELP (gene 6403); assay: BSK_4H_Pselectin: BioMAP Diversity Plus: 4H Assay for Pselectin Biomarker Activity (AID 2283026); details: primary human endothelial cells (HUVEC); actives raise or lower the signal
Outline: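 Bidirectional fits against DMSO gave the endpoint. Cells: primary human umbilical vein endothelium, chemical-treated for 24 h before ELISA detection of P-selectin.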

[7] = BSK_4H_SRB: Viability Assessment in the BioMAP Diversity Plus: 4H Assay (AID 2283027); details: primary human endothelial cells (HUVEC);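 note: cells exposed to compound for 24 h before staining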
Outline: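 HUVEC, 24 h post-dose; 10% TCA fix, 0.1% SRB stain, A560 nm. Total protein = overt cytotoxicity, parallel to biomarker read. Bidirectional fit vs DMSO baseline.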

[8] = BSK_BE3C_SRB: Viability Assessment in the BioMAP Diversity Plus: BE3C Assay (AID 2283028); details: primary human bronchial epithelial cells
Outline: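 Primary human bronchial epithelium; chemical dosing, 24 h; 10% TCA fix, 0.1% SRB stain, A560; bidirectional fit vs DMSO baseline.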

[9] = read-out: Thrombomodulin, THBD (gene 7056); assay: BSK_3C_Thrombomodulin: BioMAP Diversity Plus: 3C Assay for Thrombomodulin Biomarker Activity (AID 2283029); details: primary human endothelial cells (HUVEC); actives raise or lower the signal
Outline: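 In a multiplexed primary-cell system, human umbilical vein endothelium received chemical and was assayed 24 h later for thrombomodulin by ELISA. Parallel cultures were SRB-stained (0.1% SRB after 10% TCA fixation, read at 560 nm) to flag cytotoxicity.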

[10] = read-out: Urokinase-type plasminogen activator receptor (uPAR), PLAUR (gene 5329); assay: BSK_4H_uPAR: BioMAP Diversity Plus: 4H Assay for Urokinase-type plasminogen activator receptor (uPAR) Biomarker Activity (AID 2283030); details: primary human endothelial cells (HUVEC); actives raise or lower the signal
Outline: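 HUVEC, 24 h post-dose; uPAR by ELISA; bidirectional fit vs DMSO baseline.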

[11] = read-out: Vascular endothelial growth factor receptor 2 (Homo sapiens) (UniProt P35968); assay: BSK_4H_VEGFRII: BioMAP Diversity Plus: 4H Assay for Vascular endothelial growth factor receptor 2 (VEGFR2) Biomarker Activity (AID 2283031); details: primary human endothelial cells (HUVEC); actives raise or lower the signal
Outline: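 HUVEC (human primary), 4H system; 24 h post-dose; VEGFRII by ELISA; bidirectional curve fit vs DMSO baseline; gain or loss of signal scored.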

[12] = read-out: Human Leukocyte Antigen - DR isotype (HLADR), HLA-DRA (gene 3122); assay: BSK_BE3C_HLADR: BioMAP Diversity Plus: BE3C Assay for Human Leukocyte Antigen - DR isotype (HLADR) Biomarker Activity (AID 2283032); details: primary human bronchial epithelial cells; actives raise or lower the signal
Outline: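 BioMAP BE3C format: human bronchial epithelium, 24 h compound treatment, ELISA detection of HLA-DR, with bidirectional analysis relative to DMSO.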

[13] = read-out: Vascular cell adhesion molecule 1 (VCAM1), VCAM1 (gene 7412); assay: BSK_4H_VCAM1: BioMAP Diversity Plus: 4H Assay for Vascular cell adhesion molecule 1 (VCAM1) Biomarker Activity (AID 2283033); details: primary human endothelial cells (HUVEC); actives raise or lower the signal;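 note: cell-surface VCAM-1 protein measured by ELISA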
Outline: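 In this human endothelial (HUVEC) system, biomarker ELISA was run 24 h after compound addition, and total protein in parallel wells was assessed by SRB at 560 nm; DMSO served as negative control.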

[14] = read-out: Interferon-gamma inducible Protein 10 (IP10), CXCL10 (gene 3627); assay: BSK_BE3C_IP10: BioMAP Diversity Plus: BE3C Assay for Interferon-gamma inducible Protein 10 (IP10) Biomarker Activity (AID 2283034); details: primary human bronchial epithelial cells; actives raise or lower the signal
Outline: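 BE3C cells (human bronchial epithelial, primary); 24 h exposure; ELISA for IP-10; DMSO-referenced bidirectional fit.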

[15] = read-out: Monokine induced gamma interferon (MIG), CXCL9 (gene 4283); assay: BSK_BE3C_MIG: BioMAP Diversity Plus: BE3C Assay for Monokine induced gamma interferon (MIG) Biomarker Activity (AID 2283035); details: primary human bronchial epithelial cells; actives raise or lower the signal;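 note: MIG protein measured by ELISA in BE3C cultures after 24 h of dosing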
Outline: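 Dose cells (human primary bronchial epithelial), incubate 24 h, quantify MIG by ELISA, then fit concentration–response in both directions relative to DMSO control.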

[16] = read-out: Transforming growth factor beta 1 (TGFb1), TGFB1 (gene 7040); assay: BSK_BE3C_TGFb1: BioMAP Diversity Plus: BE3C Assay for Transforming growth factor beta 1 (TGFb1) Biomarker Activity (AID 2283036;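 note: TGF-b1 protein level measured by ELISA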); details: primary human bronchial epithelial cells; actives raise or lower the signal
Outline: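 TGF-b1 measured via ELISA, 24 h after chemical dosing of human bronchial epithelial cells (BE3C). Overt cytotoxicity assessed in parallel by SRB (0.1%, TCA-fixed, 560 nm); analysis bidirectional relative to DMSO.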

[17] = read-out: Plasminogen activator inhibitor-1 (PAI1), SERPINE1 (gene 5054); assay: BSK_BE3C_PAI1: BioMAP Diversity Plus: BE3C Assay for Plasminogen activator inhibitor-1 (PAI1) Biomarker Activity (AID 2283037); details: primary human bronchial epithelial cells; actives raise or lower the signal
Outline: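 In this multiplexed primary-cell system, bronchial epithelial cells receive test chemical and are sampled at 24 h. PAI-1 is read by ELISA, with DMSO serving as negative control for bidirectional fitting.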

[18] = read-out: urokinase plasminogen activator (uPA), PLAU (gene 5328); assay: BSK_BE3C_uPA: BioMAP Diversity Plus: BE3C Assay for urokinase plasminogen activator (uPA) Biomarker Activity (AID 2283038); details: primary human bronchial epithelial cells; actives raise or lower the signal;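 note: uPA protein level quantified by ELISA in cell cultures; uPA read one day after compound addition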
Outline: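 ELISA read-out of uPA in human lung primary bronchial epithelial cultures, 24 h post-dosing. Gain or loss of signal fitted bidirectionally relative to DMSO baseline; cytotoxicity checked in parallel cultures via SRB total protein stain.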

[19] = read-out: Urokinase-type plasminogen activator receptor (uPAR), PLAUR (gene 5329); assay: BSK_BE3C_uPAR: BioMAP Diversity Plus: BE3C Assay for Urokinase-type plasminogen activator receptor (uPAR) Biomarker Activity (AID 2283039); details: primary human bronchial epithelial cells; actives raise or lower the signal;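 note: uPAR protein level measured by ELISA on the cells; cells exposed to compound for one day before measurement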
Outline: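 Chemically treated human bronchial epithelial cells (lung primary) are assayed for uPAR by ELISA after 24 h, with data fitted in both directions using DMSO as negative control.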

[20] = molecular target: human Vitamin D Receptor (VDR), VDR (gene 7421) (UniProt P11473); assay: ATG_VDR_TRANS: Attagene TRANS-FACTORIAL HepG2 Assay for human Vitamin D Receptor (VDR) (AID 2283022; active = hit-call score of the fitted dose curve at least 0.9, where 1 is the maximum)
Outline: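 RT-PCR/capillary electrophoresis read-out of reporter mRNA induction in transiently transfected HepG2; 24 h dosing; chimeric NR-Gal4 (TRANS format); gain-of-signal fit against DMSO baseline.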

Measured: outcome

human Vitamin D Receptor (VDR), VDR (gene 7421), sequence (P11473 whole entry, looked up, the tested form may be a part): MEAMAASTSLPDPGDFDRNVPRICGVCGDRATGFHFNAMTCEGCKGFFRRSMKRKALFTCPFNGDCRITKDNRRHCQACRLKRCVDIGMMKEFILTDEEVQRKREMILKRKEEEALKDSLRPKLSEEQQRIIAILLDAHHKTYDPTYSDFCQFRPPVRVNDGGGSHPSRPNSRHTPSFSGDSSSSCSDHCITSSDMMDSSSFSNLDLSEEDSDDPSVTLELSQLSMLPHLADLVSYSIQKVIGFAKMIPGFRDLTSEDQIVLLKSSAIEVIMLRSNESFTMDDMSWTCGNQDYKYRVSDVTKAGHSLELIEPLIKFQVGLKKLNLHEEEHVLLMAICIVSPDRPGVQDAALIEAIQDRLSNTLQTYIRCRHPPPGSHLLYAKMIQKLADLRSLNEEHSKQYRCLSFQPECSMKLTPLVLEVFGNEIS

OCC1CO1 (stereo not drawn)
inactive: [1] | [2] | [3] | [4] | [5] | [6] | [7] | [8] | [9] | [10] | [11] | [12] | [13] | [14] | [15] | [16] | [17] | [18] | [19]

Cc1cccc(N)c1
inactive: [1] | [2] | [20] | [3] | [4] | [5] | [6] | [7] | [8] | [9] | [10] | [12] | [13] | [14] | [15] | [16] | [17] | [18] | [19]

ClC(Cl)c1ccccc1
inactive: [1] | [2] | [3] | [4] | [5] | [6] | [7] | [8] | [9] | [10] | [11] | [12] | [13] | [14] | [15] | [16] | [17] | [18] | [19]

OCC(F)(F)OC(F)(F)C(F)(F)OC(F)(F)CO
inactive: [1] | [2] | [20] | [3] | [4] | [6] | [7] | [8] | [9] | [10] | [11] | [12] | [13] | [14] | [15] | [17] | [18] | [19]

[N-]=[N+]=[N-]
inactive: [1] | [2] | [3] | [4] | [5] | [6] | [7] | [8] | [9] | [10] | [11] | [12] | [13] | [14] | [15] | [16] | [17] | [18] | [19]

c1ccc2c(c1)Nc1ccccc1S2
inactive: [1] | [2] | [3] | [4] | [5] | [6] | [7] | [8] | [9] | [10] | [11] | [12] | [13] | [14] | [15] | [16] | [17] | [18] | [19]
